In PubChem BioAssay AID1445 (SRMLSC, 2008):
The campaign covered roughly 220,000 compounds. About 910 (0.41%) were called active.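 Rule for the calls: active = primary inhibition above the hit cutoff, then over 50% inhibition at one or more dose response concentrations (cut at about 23% in these data, passing the limit was not always enough); inconclusive = conflicting primary data, or primary hits not chosen for dose response; inactive = low primary inhibition, or under 50% at every dose.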 For the sample, actives were picked, then their nearest neighbours and some compounds at random. Entries with a potency or affinity are not part of this list.

What follows are molecules tested against Aminopeptidase N (Plasmodium falciparum (isolate 3D7)) (UniProt O96935) (assay: malaria alanyl aminopeptidase activity blockers – biochemical, fluorogenic H-Leu-NHMec substrate, 1536-well (AID 1445;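 note: plate controls were DMSO full reaction for no effect and no enzyme background for full effect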)). Settings: recombinant M1AAP, H-Leu-NHMec fluorogenic kinetic assay; at 30 µM, active compounds read high unless noted.
Chain of Aminopeptidase N (Plasmodium falciparum (isolate 3D7)) (O96935 whole entry, looked up): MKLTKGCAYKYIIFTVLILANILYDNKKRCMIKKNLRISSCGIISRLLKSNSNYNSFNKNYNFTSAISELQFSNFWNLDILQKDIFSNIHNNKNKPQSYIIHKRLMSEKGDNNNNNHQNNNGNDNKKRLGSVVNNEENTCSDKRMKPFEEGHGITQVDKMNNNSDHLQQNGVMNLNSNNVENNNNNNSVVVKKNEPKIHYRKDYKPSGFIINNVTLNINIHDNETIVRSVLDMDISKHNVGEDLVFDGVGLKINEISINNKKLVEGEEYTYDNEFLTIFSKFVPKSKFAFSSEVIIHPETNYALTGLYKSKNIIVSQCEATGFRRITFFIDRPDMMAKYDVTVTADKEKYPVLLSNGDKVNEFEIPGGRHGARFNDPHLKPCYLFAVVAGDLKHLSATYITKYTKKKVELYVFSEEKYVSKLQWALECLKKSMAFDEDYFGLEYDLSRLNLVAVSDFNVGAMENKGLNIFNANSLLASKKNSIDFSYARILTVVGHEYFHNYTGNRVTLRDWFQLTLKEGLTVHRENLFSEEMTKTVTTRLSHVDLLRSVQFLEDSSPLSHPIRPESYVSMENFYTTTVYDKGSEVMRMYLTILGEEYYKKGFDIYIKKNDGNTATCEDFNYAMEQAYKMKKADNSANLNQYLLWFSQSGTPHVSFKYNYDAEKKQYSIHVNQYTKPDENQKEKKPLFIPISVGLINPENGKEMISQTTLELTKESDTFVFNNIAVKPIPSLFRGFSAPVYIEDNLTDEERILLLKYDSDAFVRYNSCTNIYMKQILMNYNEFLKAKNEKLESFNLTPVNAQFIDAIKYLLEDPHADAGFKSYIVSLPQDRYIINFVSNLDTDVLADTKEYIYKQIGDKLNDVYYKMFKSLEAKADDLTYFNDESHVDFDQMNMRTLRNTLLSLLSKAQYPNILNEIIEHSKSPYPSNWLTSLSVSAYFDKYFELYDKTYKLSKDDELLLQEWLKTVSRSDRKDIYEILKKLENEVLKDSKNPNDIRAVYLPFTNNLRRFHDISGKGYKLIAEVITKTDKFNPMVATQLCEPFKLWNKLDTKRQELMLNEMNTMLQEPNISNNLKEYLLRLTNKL

inhibition, active:
CCOc1cc(CNc2ccc(O)cc2)cc(Br)c1OCc1ccccc1F 25.5%, CSCCC1C(C#N)=C(N)Oc2n[nH]c(-c3cccs3)c21 (centres undefined) 23.8%, Cc1[nH]n(-c2cccc(Cl)c2)c(=O)c1-c1ccc(Cl)cc1 27.2%, N#Cc1c(NC(=O)CN2CCOCC2)oc(-c2ccccc2)c1-c1ccccc1 23.5%, COc1cccc(/C=N\NC(=O)c2sc(N)nc2C)c1OC 24.5%, CC(C)CC(C(=O)Nn1cnnc1)N1C(=O)c2ccccc2C1=O (centres undefined) 25.1%

inhibition, inactive:
NS(=O)(=O)c1ccc(NC(=O)COC(=O)CCNC(=O)NC23CC4CC(CC(C4)C2)C3)cc1 2.67%, COc1cccc(C(C(=O)NC2CCCC2)N(C(=O)c2ccco2)C2CC2)c1OC (centres undefined) 11%, Clc1ccc(-c2nc(-c3cc4cc(Cl)ccc4o3)cs2)cc1 2.11%, Cn1c(CNC(=O)c2ccccc2)nnc1SCC(=O)Nc1nccs1 0.84%, CCOC(=O)C1=NN(c2ccccc2)C2=NC(C)=C(C(=O)OC)C(c3ccc(C)cc3)N12 (centres undefined) 8.08%, CC1C/C(=N/Nc2ccc([N+](=O)[O-])cc2[N+](=O)[O-])CC(C)(C)C1 (centres undefined) -1.42%, C/C(=N\NC(=O)CCn1nnc2ccccc21)c1cccs1 0%, Cc1ccc2cc(CN(Cc3ccco3)S(=O)(=O)c3c(C)ccc4nsnc34)c(=O)[nH]c2c1 8.06%, COc1cc(C(=O)OCC(=O)NCc2ccco2)cc(OC)c1OC 7.63%, CC(=O)c1ccc(NC(=O)C(Cc2ccccc2)NC(=O)c2ccco2)cc1 (centres undefined) 4.11%, CCOC(=O)C(=O)c1c(-c2ccc(C)cc2)nc2ccccn12 10.6%, CCOC(=O)COc1cc2oc(=O)cc(C)c2cc1[N+](=O)[O-] 1.36%, CCOC(=O)C1(CCOc2ccccc2)CCN(Cc2cccc3nonc23)CC1 11.9%, O=C(c1ccccc1F)N1CCN=C1c1ccccc1 6.9%, COc1ccc(OC)c(C2=NOC(C(=O)Nc3cccnc3)C2)c1 (centres undefined) 7.85%, Cc1cc(C(=O)NCc2cccs2)nn1C 3.72%, COCCN(CCOC)Cc1c(O)ccc2c3c(c(=O)oc12)CCC3 4.7%, CCC(=O)N1CCCn2c1nc1ccccc12 0.87%, CCCN(CCC)c1ncnc2c1cnn2-c1ccc(OC)cc1 2.75%, Cc1nc(SCC(=O)Nc2ccccc2)c2oc3ccccc3c2n1 -7.15%, Cc1nn(-c2ccc3ccccc3c2)c(=O)c2ccccc12 0.56%, CCOc1ccccc1C(=O)Nc1nnc(SCC(=O)N2CCOCC2)s1 2.46%, COc1ccc(S(=O)(=O)N2CCC(C(=O)NCc3ccccn3)CC2)cc1OC 2.6%, COC(=O)c1c(C)oc(C)c1S(=O)(=O)N1CCCCC1 0.96%, COc1cccc(C(=O)/C(C#N)=N/Nc2cccc(-c3ccnc(C)n3)c2)c1 8.84%, O=C(CCN1CCOCC1)NNC(=O)/C(=C/c1ccccc1)NC(=O)c1ccccc1 5.04%, O=C(NCc1ccccc1)C1=C[C@H](c2coc3ccccc3c2=O)C[C@H](OCCCCO)O1 6.04%, CCOc1ccc(OCC)c(NC(=O)CN2CCC(NC(=O)c3cccc(F)c3)CC2)c1 8.37%, CCC(C)NC(=O)CSc1nc(-c2cccs2)cc(C(F)(F)F)n1 (centres undefined) 18.3%, c1cc2c(cc1C1=NNC(=NC3CC3)SC1)OCCO2 8.68%, NC(=O)CSc1nnc(Cc2cccs2)n1C1CCCCC1 0.23%, CC(C)C[C@H](NC(=O)c1[nH]cnc1C(=O)N[C@@H](C)C(=O)OC(C)(C)C)C(=O)OC(C)(C)C -4.65%, CCOc1ccccc1N(CC(=O)Nc1ccccc1C(=O)NCc1ccco1)S(C)(=O)=O 21%, CCC(=O)N/C(N)=N/c1nc(C)c2cc(C)c(C)cc2n1 7.6%, O=C(NCCc1ccccc1)C1CCN(C(=O)c2sccc2-n2cccc2)CC1 5.4%, COc1cccc2c1OC1(C)CC2NC(=O)N1Cc1ccccc1 (centres undefined) 1.39%, CCC1CCCCN1CCCNC(=O)CC1Oc2ccccc2NC1=O (centres undefined) 7.18%, CC(C(=O)NC1C(=O)N2C(C(=O)O)=C(CSc3nnnn3C)CSC12)n1cc(Cl)cn1 (centres undefined) 6.59%, CCCCCCC(=O)N/N=C(\C)Cc1ccccc1 -0.14%, COCCCn1c(=N)c(C(=O)NCc2ccc3c(c2)OCO3)cc2c(=O)n3ccccc3nc21 4.69%, Cc1ccc(NC(=O)C(=O)NN)cc1 3.55%, CC(=O)N1CCN(c2ccc([N+](=O)[O-])cc2)CC1 3.7%, Oc1[nH]c2ccc(Br)cc2c1N=Nc1ccc(C(F)(F)F)cn1 4.3%, COc1ccc(N(C(=O)C(C)C)S(=O)(=O)c2ccc3c(c2)n(C)c(=O)n3C)cc1 4.01%, CCC(=O)Oc1oc(-c2ccccc2)nc1C=Nc1ccc(C)cc1 1.55%, COc1ccc(-n2c(NC(=O)c3ccc(Br)o3)c(C#N)c3nc4ccccc4nc32)cc1 1.59%, NNC(=O)CSc1nnnn1-c1ccccc1 -3.57%, O=[N+]([O-])c1ccc(-c2ccc(/C=N/O)o2)cc1 2.25%, COCCCNC(=O)Cn1nnc(-c2ccc(NC(=O)c3ccccc3F)cc2)n1 0.6%, COc1ccc2nc(SCC(=O)N3CCCCCC3)c(C#N)cc2c1 6.08%, CSc1cccc(NC(=S)N2CCC(N(C)C3CCCCCC3)CC2)c1 5.52%, Cc1cccc(C)c1-n1cccc1/C=C1\SC(=S)N(c2cccc(C(=O)O)c2)C1=O 6.85%, COc1ccc(/C=C2\SC(=O)N(CCC(=O)Nc3ccccc3)C2=O)cc1OC 7.25%, O=Cc1ccc(-c2ccc(F)cc2)o1 12.4%, O=c1c2cc(NC(=S)NC3CC3)ccc2nc2n1CCCCC2 -0.67%, O=C1/C(=C/c2ccc(O)c([N+](=O)[O-])c2)SC(=S)N1Cc1ccccc1 10.2%, COc1ccc(C=C2C(=O)c3ccccc3C2=O)cc1O 13.7%, O=c1cc2oc3cc(O)c(O)cc3c(-c3ccccc3O)c-2cc1O 13.8%, COc1cccc(NS(=O)(=O)c2ccc3c(c2)C2C=CCC2C(c2ccc(C(=O)O)cc2)N3)c1 (centres undefined) 22.8%, O=C(CSc1nnc(NC2CCCCC2)s1)Nc1ccc(N2CCOCC2)cc1 0.83%, Cn1c(Cn2nnc(-c3ccccc3)n2)nnc1SCc1ccccc1Cl 0.85%, CCOC(=O)c1c(C)oc2ccc(NS(=O)(=O)c3ccc(C(=O)O)cc3)cc12 10.2%, CCOC(=O)CNc1nc(Cl)nc(NC(C)(C)C)n1 5.43%, Cc1cccc(OCC(=O)N2CCN(C(=O)CCC3CCCC3)CC2)c1 22.4%, O=C1N/C(=N/O)S/C1=C/c1cccc([N+](=O)[O-])c1 13.8%, Nc1ccc(C(=O)OCC(=O)c2cccc([N+](=O)[O-])c2)cc1 -2.36%, COC(=O)c1cc(NC(=S)N2CCN(C(=O)C3CCCO3)CC2)cc(C(=O)OC)c1 (centres undefined) -0.88%, CCOc1ccc(N2C(=O)C(=O)/C(=C(/O)c3ccccc3)C2c2ccccc2[N+](=O)[O-])cc1 (centres undefined) 5.86%, CN(Cc1nc(-c2ccccn2)no1)S(=O)(=O)c1ccc(Cl)cc1 0.8%, Cc1cccc(C)c1NC(=O)CN1C(=O)S/C(=C\c2cccn2-c2cccc(C(=O)O)c2)C1=O 8.9%, COC(=O)/C(=C\Nc1cccc(Cl)c1C)c1ncc(C(F)(F)F)cc1Cl -7.97%, Cc1ccc2[nH]c(=O)c(CN(CC3COCCO3)C(=O)Nc3ccccc3C)cc2c1 (centres undefined) 13.8%, COc1ccc(C)cc1NC(=O)Cn1cnnn1 2.9%, COCCn1c(SCC(=O)Nc2cccc(OC)c2)nc2c(oc3ccccc32)c1=O -5.31%, CNC(=O)c1cc2c(ccc3ccccc32)o1 3.24%, C/C(=N\NC(=O)c1ccccc1)c1cccc(Br)c1 4.52%, CCCS(=O)(=O)N1CCCC(C(=O)c2cccc(Cl)c2)C1 (centres undefined) 2.05%, Cn1c(CNc2nc3ccccc3n2C)nc2ccccc21 -11.6%, O=[N+]([O-])c1ccc(Cl)c(-c2ccc(/C=N/c3c(-c4ccco4)nc4ccccn34)o2)c1 6.65%, CCC1=NN2C(=N)/C(=C\c3cccn3-c3cccc(Cl)c3)C(=O)N=C2S1 7.8%, COc1cccc(-n2cc(CN(C)Cc3nc(Cc4ccccc4)no3)cn2)c1 0.62%, CCCCc1nc(NCCN)c(C#N)c2c1CSC(C)(C)C2 2.56%, CCC(=O)NCc1cc(-c2nn(C)c(=O)c3ccccc23)ccc1C 3.73%
